Experimental data taken from PubChem BioAssay AID504770 (ICCB-Longwood Screening Facility, Harvard Medical School, 2011).
Hit rate of the full screen: of about 130,000 compounds, about 350 (0.27%) were called active. The sample as a whole holds a higher share of actives than the screen did. A number with no mark means an inactive call. Cut-off read from the data, not from the text of the source: active = z-score below about -2 (passing the limit was not always enough); inactive = the rest.

Experiment: PubChem AID 504770
Conditions: E. coli YBA685 rctB-dependent plasmid, OD600 growth, 3 h; hits give low values

Row | Compound | z-score
1 | N#CC1=CN(Cc2ccccc2)C=C(/C=N/Nc2ccc(F)cc2)C1 | -0.9
2 | O=C1CCCC2=C1C(c1ccccn1)Nc1ccc3ncccc3c12 (centres undefined) | -0.55
3 | CCn1c(SCC(=O)Nc2ccc3c(c2)OCCCO3)nc2cc(S(N)(=O)=O)ccc21 | 2.15
4 | CS(=O)(=O)Nc1ccccc1C(=O)OCC(=O)NC1CC1 | -0.75
5 | OCc1nc(-c2ccccc2)cs1 | -0.45
6 | O=C(COc1ccc(Cl)cc1)Nc1c(-c2ccc(F)cc2)nc2ccccn12 | -0.15
7 | COc1ccccc1-c1nnc(C2CCN(S(=O)(=O)c3ccc(C)cc3)CC2)o1 | 0.85
8 | COc1ccc(C2C(C#N)(C#N)C2(C#N)C#N)cc1 | 0.05
9 | Cc1cccc(C(=O)Nc2nnc(/N=C/c3ccc(Br)s3)s2)c1 | -0.85
10 | Cc1cc(C(=O)OCC(=O)N2C(C)CCCC2C)c2ccccc2n1 (centres undefined) | 0.05
11 | CC(CC(=O)OCc1ncc(-c2ccccc2)o1)c1ccccc1 (centres undefined) | 0.65
12 | COC(F)(C(=O)N1CCOCC1)C(F)(F)F (centres undefined) | -0.4
13 | N#Cc1c(C(F)(F)F)cc(=O)[nH]c1S | -0.6
14 | CCCCn1c2nc3ccccc3nc2c2c(N)ncnc21 | 0.2
15 | c1ccc(CNCc2ccc3c(c2)OCO3)cc1 | -1.25
16 | Cc1ccccc1NC(=O)NC(=O)CC#N | 0.45
17 | Cc1ccc(NC(=O)c2ccc3nc(N4CCOCC4)sc3c2)cc1 | -1.3
18 | COC(=O)N/N=C/c1c[n+]([O-])c2ccccc2[n+]1[O-] | -3.7 (active)
19 | O=C(NCCN1CCOCC1)C1CCN(C(=O)c2cc3sccc3n2Cc2ccc(F)cc2)CC1 | -0.45
20 | Cc1c(C(=O)NCc2ccc(OC(C)C)cc2)oc2ccc3c(c12)C=CC(C)(C)O3 | 0.85
21 | N#CC(C#N)=Cc1ccc(-c2cccc(C(=O)O)c2)o1 | 1.85
22 | O=C(Nc1ccc(Cl)c(Cl)c1)Nc1ccnn1C1CCCCC1 | -1.3
23 | COc1cc(OC)c(C(=O)OCC(=O)N(C)C2CCCCC2)cc1OC | 0.65

Row | Compound | z-score
24 | C=CCNc1nc(SC)nc2ccccc12 | 1.45
25 | c1ccn2c(c1)nc1nc3nonc3nc12 | -5.05 (active)
26 | Cc1nn(CCCC(=O)NCCC2=CCCCC2)c(=O)c2nccn12 | 0.9
27 | Cc1ccccc1Oc1ccc(S(=O)(=O)N2CC(C)OC(C)C2)cc1 (centres undefined) | 0.7
28 | CCCc1cc(=O)[nH]c2c1c(C)nn2-c1cccc(F)c1 | 2.25
29 | Cc1onc(-c2c(Cl)cccc2Cl)c1/C=N/O | -0.4
30 | COc1cc(/C=C2/C(=O)Nc3cc(Cl)ccc32)cc(OC)c1O | 0.9
31 | CCOC(=O)CN1C=NS(=O)(=O)c2ccccc21 | 0.4
32 | Cc1c(C(=O)NC2CCCCC2)sc2nc(-c3ccc(F)cc3)cn12 | 0.15
33 | C[N+]1(CC(O)COc2ccccc2F)CCOCC1 (centres undefined) | 0.45
34 | CN1CCN(c2nc(C34CC5CC(CC(C5)C3)C4)cs2)CC1 | 0.45
35 | CCOC(=O)c1ccc(-c2cc(=O)c3ccccc3o2)cc1 | -0.3
36 | COCCn1c(C)cc(C(=O)COC(=O)Cn2c(C)csc2=O)c1C | -0.2
37 | CC1CCCCC1NC(=O)COC(=O)c1nc(Cl)ccc1Cl (centres undefined) | -0.55
38 | O=C(CNC1CCCC1)Nc1ccc(N2CCCC2)cc1 | -0.15
39 | Cc1cccc(CC2(Cc3cccc(C)c3)C(=O)OC(C)(C)OC2=O)c1 | 0.1
40 | C/C=C/C(=O)Nc1ccc(N2CCN(c3ccc(C(F)(F)F)cn3)CC2)nc1 | 0.05
41 | COc1ccc2c(CC(=O)OCc3cc(Cl)c4c(c3)OCCCO4)coc2c1 | -0.55
42 | O=C(CCS(=O)(=O)c1cc(Br)cc2c1N(C(=O)C1CC1)CC2)NCc1ccc(F)cc1 | -0.8
43 | COc1cccc(/C=N/NC(=O)Cc2ccccc2)c1 | -0.6
44 | Cc1c(Sc2nc3ccccc3s2)c(=O)[nH]c2cc3c(cc12)OCO3 | 1
45 | CC1CCCC(C)N1C(=O)COC(=O)c1ccccc1I (centres undefined) | 1.25
46 | Cc1ccccc1C(=O)Nc1ccccc1N1CCN(C)CC1 | 0.25

Row | Compound | z-score
47 | CCCN1CCC(NC(=S)Nc2ccc3c(c2)OCO3)CC1 | 1.7
48 | Cc1ccc(-c2nnc(NCc3ccco3)c3ccccc23)cc1C | -0.6
49 | CCCOc1ccc(C2C3=C(CCCC3=O)OC3=C2C(=O)CCC3)cc1 | -0.45
50 | CC1CC(C)CN(c2ncnc3scc(-c4ccccc4)c23)C1 (centres undefined) | -0.7
51 | COc1ccc(/C=N/NC(=O)c2ccccc2)cc1OC | 0.85
52 | O=C(COc1c(-c2ccco2)oc2ccccc2c1=O)NCCc1ccccc1 | 0.9
53 | Oc1c(Cl)cc(Cl)c(Cl)c1Cc1c(O)c(Cl)cc(Cl)c1Cl | -3.25 (active)
54 | S=C(Nc1ccccc1)NC1CC2CCCC(C1)N2C1CC1 (centres undefined) | -0.5
55 | CCc1ccc(C(=O)CCC(=O)O)s1 | -3.1 (active)
56 | COc1ccc(CN2CN(C(C)C)CSC2=S)cc1 | -1.55
57 | CN1CCC(OC(=O)c2ccc3c(c2)OCCO3)CC1 | -0.5
58 | CCc1n[nH]c(=O)c2cc3sccc3n12 | -0.2
59 | Nc1nc(/C(=C/CC(=O)O)C(=O)N[C@@H]2C(=O)N3C(C(=O)O)=CCS[C@H]23)cs1 | -1.1
60 | COC(=O)CN1C(=O)C(C)(C)Oc2ccc(C(=O)Nc3cccc(OC)c3)cc21 | -0.45
61 | O=C(Nc1ccc(F)cc1)n1ncc2cc(Cl)ccc21 | 1.1
62 | CCc1cccc(NS(=O)(=O)c2cc(Br)cc3c2N(C(=O)C2CC2)CC3)c1 | -2.9 (active)
63 | O=C1NN(c2ccc(Cl)c(Cl)c2)C(=O)/C1=C\C=C\c1ccccc1 | 0.25
64 | COC(=O)c1ccc(CNC(=O)C(C)Sc2ccccc2)cc1 (centres undefined) | -0.15
65 | N#CC1(C#N)C(c2ccc(Cl)c(Cl)c2)C1(C#N)C#N | -6.85 (active)
66 | CCc1cccc(NC(=O)CC(=O)Nc2ccc3nc4n(c(=O)c3c2)CCCCC4)c1 | 0.6
67 | CCc1ccc(CCC(=O)O)cc1 | 0.8
68 | COc1ccc(-c2nc3cc(N=Cc4cccc(OC)c4O)ccc3o2)cc1 | 0.1
69 | CCCOc1ccc(NC(=O)CC2SC(N)=NC2=O)cc1 (centres undefined) | -1.1
